# According to the supplement of paper PMC10105736:
# Values without a mark were called inactive.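 The calls were made as follows: active = MAPPIT score above the 99th percentile of random reference set scores in the same batch; inactive = at or below it.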
# B1: CG8745 (protein)
# chain: MPFAHEQLNLVASEQLSKTETIKLRNQHIGQACQLFYRSDPLKIVRGQGQYMFDEEGTRYLDCINNVAHVGHCHPEVVRAGALQMATISTNNRFLHDELVQCARTLTSKMPEPLSVCFFVNSGSEANDLALRLARNFTKRQDVITLDHAYHGHLQSVMEVSPYKFNQPGGEAKPDYVHVAPCPDVYGGKFTDKMYPDADMGALYAQPIEEICQKQLAKGQGVAAFIAESLQSCGGQILPPAGYFQAVYDAVRSAGGVCIADEVQVGFGRVGSHYWAFETQNVIPDIVCVAKPMGNGHPVGAVVTTPEIAQAFHATGVAYFNTYGGNPVSCAIANAVMRVIEEEGLQQKALVLGDYLLEECNRLKQEFECIGDVRGAGLFVGIELVQDRKERIPDKKAAHWVVNRMKQLHRVLVSSDGPNDNVIKLKPPMCFNRENADEFLLGFRECLTAVMQERLASATSAAMAATSGVIATATETLANKTKLFERQDRLIKSV
# B2: Arr1 (protein)
# chain: MVVNFKVFKKCSPNNMITLYMNRRDFVDSVTQVEPIDGIIVLDDEYVRQNRKIFVQLVCNFRYGREDDEMIGLRFQKELTLVSQQVCPPQKQDIQLTKMQERLLKKLGSNAYPFVMQMPPSSPASVVLQQKASDESQPCGVQYFVKIFTGDSDCDRSHRRSTINLGIRKVQYAPTKQGIQPCTVVRKDFLLSPGELELEVTLDKQLYHHGEKISVNICVRNNSNKVVKKIKAMVQQGVDVVLFQNGQFRNTIAFMETSEGCPLNPGSSLQKVMYLVPTLVANCDRAGIAVEGDIKRKDTALASTTLIASQDARDAFGIIVSYAVKVKLFLGALGGELCAELPFILMHPKPSRKAQLEAEGSIEA
# B3: mRpL52 (protein)
# chain: MLKITKICLASSATSTAQRSIALTAPRAIDQKWRAAKGLPENPNAFGPLTNLPDYTYLDGRPTPLGANQKRRLIKQQEIATRIVELSGELEFAKQRHERLKANAESEKQRLIRSKLKPKGHFLLKK
# B4: Cdlc2 (protein)
# chain: MSDRKAVIKNADMSEEMQQDAVDCATQALEKYNIEKDIAAFIKKEFDKKYNPTWHCIVGRNFGSYVTHETRHFIYFYLGQVAILLFKSG
# B5: CycG (protein)
# chain: MSVPVRYSSAAAEYAAEVDCELESTLQQQQQLHLQQQYEQYQHYQYQREQDIAYYCQLQAARQQEQLMQQRTSMSSSVMPGLALPQDHQDHPAALLNGPHNNNIGLAMDAHSINAILVDDEQPSTSAQAAAAAAASAGGSAGAGSGSGLGGAIGGGKLANGINRNAEMPTDWMRIADEGRYGTPGAAGLEYQKYEQQQQLEDLAESEAGAVGGASNNNGESSSSLKKLEDQLHALTSDELYETLKEYDVLQDKFHTVLLLPKESRREVTAGGRDGSAYVLRCLKMWYELPSDVLFSAMSLVDRFLDRMAVKPKHMACMSVASFHLAIKQLDLKPIPAEDLVTISQCGCTAGDLERMAGVIANKLGVQMGHAPITSVSYLRIYYALFRNLAKEIGGDFFKFYQQLIKLEELENRLEILMCDVKTTVITPSTLALVLICLHLDFHIKESYTRGSPELKHVFEYILFLQQYMRIPDRVFTCGFSIVSGILSHYNGQNKAPYKQRLVWKLSSRTLRVLRPINRFSSDLPTIEEGIPNALDDGLRSRTESISSEEEEDWPTSPIIPIFEQC
# B6: Edg78E (protein)
# chain: MYKYLFCLALIGCACADNINKDAQIRSFQNDATDAEGNYQYAYETSNGIQIQEAGNANGARGAVAYVSPEGEHISLTYTADEEGYHPVGDHLPTPPPVPAYVLRALEYIRTHPPAPAQKEQQ
# B7: Vha68-2 (protein)
# chain: MSNLKRFDDEERESKYGRVFAVSGPVVTAEAMSGSAMYELVRVGYYELVGEIIRLEGDMATIQVYEETSGVTVGDPVLRTGKPLSVELGPGIMGSIFDGIQRPLKDINELTESIYIPKGVNVPSLSRVASWEFNPLNVKVGSHITGGDLYGLVHENTLVKHKMIVNPRAKGTVRYIAPSGNYKVDDVVLETEFDGEITKHTMLQVWPVRQPRPVTEKLPANHPLLTGQRVLDSLFPCVQGGTTAIPGAFGCGKTVISQALSKYSNSDVIIYVGCGERGNEMSEVLRDFPELSVEIDGVTESIMKRTALVANTSNMPVAAREASIYTGITLSEYFRDMGYNVSMMADSTSRWAEALREISGRLAEMPADSGYPAYLGARLASFYERAGRVKCLGNPEREGSVSIVGAVSPPGGDFSDPVTSATLGIVQVFWGLDKKLAQRKHFPSINWLISYSKYMRALDDFYDKNFPEFVPLRTKVKEILQEEEDLSEIVQLVGKASLAETDKITLEVAKLLKDDFLQQNSYSSYDRFCPFYKTVGMLRNIIDFYDMARHSVESTAQSENKITWNVIREAMGNIMYQLSSMKFKDPVKDGEAKIKADFEQLHEDLQQAFRNLED
# B8: osk (protein)
# chain: MAAVTSEFPSKPISYTSTNTSAKTYYLKSVKKRVTTCFQQLRDKLQSSGSFRKSSSSCLNQIFVRSDFSACGERFRKIFKSARKTELPELWKVPLVAHELTSRQSSQQLQVVARLFSSTQISTKEITYNSNSNTSENNMTIIESNYISVREEYPDIDSEVRAILLSHAQNGITISSIKSEYRKLTGNPFPLHDNVTDFLLTIPNVTAECSESGKRIFNLKASLKNGHLLDMVLNQKERTSDYSSGAPSLENIPRAPPRYWKNPFKRRALSQLNTSPRTVPKITDEKTKDIATRPVSLHQMANEAAESNWCYQDNWKHLNNFYQQASVNAPKMPVPINIYSPDAPEEPINLAPPGHQPSCRTQSQKTEPTENRHLGIFVHPFNGMNIMKRRHEMTPTPTILTSGTYNDSLLTINSDYDAYLLDFPLMGDDFMLYLARMELKCRFRRHERVLQSGLCVSGLTINGARNRLKRVQLPEGTQIIVNIGSVDIMRGKPLVQIEHDFRLLIKEMHNMRLVPILTNLAPLGNYCHDKVLCDKIYRFNKFIRSECCHLKVIDIHSCLINERGVVRFDCFQASPRQVTGSKEPYLFWNKIGRQRVLQVIETSLEY
# B9: Sry-alpha (protein)
# chain: MEQLLAQLHTCSELIAEGYSSTGNIGWLNEFCATFLDFASDLKARLPEVAPSGANLDVETIFLCLTQVVTCITHLERTISMEAPHMTRQHFLDRLDWCLRRLLVSLTQLEGNVTPVKNLEDHSFVELMDLALDHLDDYMEKLAQQRNNSLHILEESFTEDTYQLASIVNHIVRHALAFANVAIHSDKKALTALCETLLAECATFHEEAGEPNSGHRKLEALSLERALYALESFLNEALLHLLFVSLIDLENASVEKLKDALQRDPAGAQELISAFDTNMDRIQQIGVLAIAFSQDIKTKTIVRSCLASLESLDACIVPALQLPESTSSAHHAEVLQEHFNQELLIFRNVIHEIIDSCSLINNYLDMLGERIHVQDKSHLKLIVQRGGVVVDHFRLPVNYSGLSEDGKRVHKDLILILRECQAVVNLDVPVDPKRIVKRLKILYSVLAKLRDLICRDNLEPDSSVASEAQVPSSATRTFVRSSRSFGKRHRSFVKQTGNCSVFGPQDSLAESGHSESDLISFQITEILRLD
# Experiments:
# Test in all cases: MAPPIT interaction score (arbitrary units); higher = stronger binary interaction signal, active = hit call of the paper
# CG12343 = conditions: MAPPIT configuration: N-N; pair source set: DPIM
# CG12155 = conditions: MAPPIT configuration: N-N; pair source set: Lit-BS-16
# Ravus = conditions: MAPPIT configuration: N-N; pair source set: screen_1
# CG12268 = conditions: MAPPIT configuration: N-N; pair source set: DPIM
# mub = conditions: MAPPIT configuration: N-N; pair source set: DPIM
# CG11983 = conditions: MAPPIT configuration: N-N; pair source set: screen_1
# CG12307 = conditions: MAPPIT configuration: N-C; pair source set: screen_3
# CG5151 = conditions: MAPPIT configuration: N-N; pair source set: Curagen_high_conf
# Npl4 = conditions: MAPPIT configuration: N-N; pair source set: Finley_Y2H
# PAN3 = conditions: MAPPIT configuration: N-N; pair source set: Finley_Y2H
# Sxl = conditions: MAPPIT configuration: N-N; pair source set: Finley_Y2H
# mxt = conditions: MAPPIT configuration: N-N; pair source set: screen_1
# CG12112 = conditions: MAPPIT configuration: N-N; pair source set: RRS
# CG1246 = conditions: MAPPIT configuration: N-N; pair source set: DPIM
# CG30324 = conditions: MAPPIT configuration: N-C; pair source set: screen_3
# en = conditions: MAPPIT configuration: N-C; pair source set: screen_4
# CG12253 = conditions: MAPPIT configuration: N-C; pair source set: screen_3
# Hsp70Aa = conditions: MAPPIT configuration: N-N; pair source set: Lit-BS-16
# 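Also: HEK293T cells with Epo stimulation, STAT-responsive firefly luciferase reporter, fold induction versus unstimulated cells divided by the larger fold induction of two negative controls lacking either bait or prey.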
binder,measurement,setting,value
B1,MAPPIT interaction score,CG12343,0.219
B2,MAPPIT interaction score,CG12155,0.0379
same,MAPPIT interaction score,Ravus,0.0915
B3,MAPPIT interaction score,CG12268,-0.169
same,MAPPIT interaction score,mub,0.103
B4,MAPPIT interaction score,CG11983,4.18 (active)
B5,MAPPIT interaction score,CG12307,0.375
same,MAPPIT interaction score,CG5151,0.112
same,MAPPIT interaction score,Npl4,3.83 (active)
same,MAPPIT interaction score,PAN3,0.781
same,MAPPIT interaction score,Sxl,1.86
same,MAPPIT interaction score,mxt,-0.277
B6,MAPPIT interaction score,CG12112,2.76 (active)
B7,MAPPIT interaction score,CG1246,-0.102
B8,MAPPIT interaction score,CG12307,2.35
same,MAPPIT interaction score,CG30324,0.362
same,MAPPIT interaction score,en,0.844
B9,MAPPIT interaction score,CG12253,0.332
same,MAPPIT interaction score,Hsp70Aa,3.5 (active)
